# Source: ChEMBL document CHEMBL3988442, “University of Dundee, Small-Polar-MMV Screening Library” (2021)
# Target: T1, Proteasome subunit beta (Trypanosoma cruzi) (UniProt O96673)
# T1 sequence (whole entry): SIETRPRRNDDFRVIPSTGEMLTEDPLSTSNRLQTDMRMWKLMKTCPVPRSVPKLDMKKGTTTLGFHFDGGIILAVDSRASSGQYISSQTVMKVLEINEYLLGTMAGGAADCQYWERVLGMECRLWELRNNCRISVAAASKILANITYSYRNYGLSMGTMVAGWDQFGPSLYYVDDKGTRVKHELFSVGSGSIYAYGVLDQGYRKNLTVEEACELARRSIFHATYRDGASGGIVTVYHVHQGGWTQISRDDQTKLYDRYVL
# Assay: Trypanosoma cruzi proteasome chymotrypsin-like activity (TcProtChymo) assay.
# Assay type: functional
# Design: scale not given: in the data most compounds retested in dose-response had high values
# Conditions: 9.37 µM
row,Compound,Percent Effect [%]
1,COc1cc(CNCCc2nc(C)cs2)cc2c1OCCO2,12.5
2,Cc1ccc(CN(Cc2ccccn2)C2CC(C)(C)NC(C)(C)C2)s1,8.27
3,CCc1ccccc1C(=O)N1CCN(S(C)(=O)=O)[C@@H](C)C1,8.34
4,COCCN(Cc1ccc(F)cc1Cl)C(=O)c1ccc(=O)[nH]n1,10.3
5,CC(Oc1ccccc1C(F)(F)F)C(=O)NCC(N)=O (centres undefined),12.9
6,Cc1cc(-c2cnc(N3CCNC(=O)C3)nc2-c2ccc(C)o2)on1,11.4
7,Cc1csc(CNC(=O)NCCc2ccc3c(c2)OCCO3)n1,13.5
8,O=C1COC2(CCN(CC3CC3)CC2)CN1c1ccccc1,18.6
9,COc1ccc(CCN2CCC(N3CCN(C)C3=O)CC2)cc1,8.45
10,CCOC(=O)c1c(NC(=O)CN2CCN(C(C)=O)CC2)sc2c1CCC2,7
11,CC(C)(C(=O)NCC(N)=O)c1ccccc1F,6.67
12,COc1c(CNCCNC(=O)Cc2ccc(F)cc2)c(C)nn1C,13.1
13,Cc1ccc(C(=O)N2CCO[C@H]3[C@@H](OCc4ccccn4)CC[C@@H]32)o1,12.7
14,CN1N=C(C(=O)NCc2ccc3c(c2)CCCN3C)CCC1=O,21.4
15,Cc1ccc(CCC(=O)N(C)CCN2CCOCC2)c(C)c1,17
16,c1cnnc(N2CCCC2CNCc2nc3ccccc3o2)c1 (centres undefined),21
17,Cc1nc(C(=O)N2CCCC2c2c(C)nn(C)c2C)ccc1C#N (centres undefined),16.1
18,Cc1noc([C@H]2C[C@@H]3CCN(CC4CC4)C[C@H]3O2)n1,3.13
19,CCOCC(=O)N1C[C@@H](NC(C)=O)[C@H](c2ccc(OC)cc2)C1,15.2
20,CCN1CC2(CCNCC2)COc2ccccc2S1(=O)=O,13.1

row,Compound,Percent Effect [%]
1,O=C(O)C1(Cc2cc(-c3cccc(F)c3)no2)CCOCC1,7.8
2,COc1ccc(C2(NC(=O)CCn3cncn3)CCCCC2)cc1,11.2
3,CCC(CNC(=O)Nc1cnn(CC)c1)N1CCCC1 (centres undefined),8.27
4,CC1CCCCN1CCNC(=O)c1ccn(-c2ccc(F)cc2)n1 (centres undefined),18.9
5,CN1CCCC(c2cccc(Cc3ccccc3Cl)n2)C1 (centres undefined),1.72
6,COCC1CN(C(=O)CNC(C)=O)Cc2ncnn2C1 (centres undefined),4.99
7,CCN(Cc1nc(C(C)C)no1)Cc1cccs1,12
8,CCc1nc(CN2CCCN(c3nc4ccccc4o3)CC2)no1,12.2
9,CC(NC(=O)Cn1cccn1)c1cccnc1 (centres undefined),1.92
10,COCc1ccccc1NC(=O)[C@@H]1CCCN1C(=O)c1ccco1,12.8
11,CCc1nnc2n1CCN(CC(=O)Nc1sccc1C#N)C2,12.6
12,COCC1CCN(C(=O)c2cccc(S(=O)(=O)NCC3(C)COC3)c2)C1 (centres undefined),1.63
13,CC(C)N1CCC(NCc2cccnc2N(C)Cc2ccccc2)CC1,4.01
14,CCc1cnc(CN(C)C2CCN(CCc3cccs3)C2)o1 (centres undefined),12.3
15,CN(CCn1nc2ccccn2c1=O)CC(=O)N1CCCC1,11.6
16,Cc1ccc(-c2csc(N)c2C#N)cc1,13.1
17,O=C(NCCN1CCOCC1)c1ccc(-n2ccc3ccccc32)s1,8.01
18,Cc1cnn(CC2CN(c3ncnc4ccccc34)CCO2)c1 (centres undefined),1.39
19,O=S(=O)(Cc1ccccc1)NCc1ccco1,-1.4
